Measured values reported in PubChem BioAssay (Tox21).
Results filed as inconclusive are left out. The source made the active and inactive calls. Unless noted, calls come from the whole dose curve; as a rule, active = well fitted curve in the direction sought with a large enough effect in the repeat runs; inconclusive = weak or mixed curves; inactive = no such curve, though single readings can be large; an effect the other way counts as inactive or inconclusive.

Legend:
[1] = qHTS assay to identify small molecule antagonists of the retinoid acid receptor (RAR) signaling pathway - cell viability counter screen (AID 1159551); note: nearly all actives have a fitted effect of over 35% in size
Method in brief: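 In this counter screen, the RARE-luciferase line C3RL4 was exposed for 6 h at 37 C and 5% CO2 to compounds with retinol at 1 uM final. Cellular ATP, read by luminescence, served as the viability measure.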

[2] = qHTS assay to identify small molecule antagonists of the retinoic acid receptor (RAR) signaling pathway (AID 1159552; note: nearly all actives have a fitted effect of over 50% in size)
Method in brief: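 Retinol signaling pathway inhibitors screened in C3RL4 RARE-luciferase reporter cells seeded overnight at 37 C, then compounds added with 1 uM (final) retinol as pathway substrate. After 6 hr at 37 C, luciferase luminescence read after 30 min at room temperature.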

[3] = qHTS assay to identify small molecule agonists of the retinoic acid receptor (RAR) signaling pathway (AID 1159553)
Method in brief: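 In this cell-based screen, 1,000 C3RL4 cells per well were cultured overnight, dosed with test chemicals in DMSO for 6 hr, and assessed for RARE luciferase luminescence.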

[4] = qHTS assay to identify small molecule antagonists of the estrogen related receptor (ERR) signaling pathway from Tox21 library - cell viability counter screen (AID 1224834); note: nearly all actives have a fitted effect of over 30% in size
Method in brief: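 Counter screen run in ERR cells (2,000 cells/well): cells pre-incubated 6 h, then treated with compounds for 17.5 h at 37 C. Fluorescence was read 30 min after CellTiter-Fluor addition.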

[5] = molecular target: Luciferin 4-monooxygenase (Photinus pyralis) (UniProt P08659); assay: qHTS assay to identify small molecule inhibitors of firefly luciferase (AID 1224835); note: nearly all actives have a fitted effect of over 25% in size
Luciferin 4-monooxygenase (Photinus pyralis), sequence (P08659 whole entry, looked up): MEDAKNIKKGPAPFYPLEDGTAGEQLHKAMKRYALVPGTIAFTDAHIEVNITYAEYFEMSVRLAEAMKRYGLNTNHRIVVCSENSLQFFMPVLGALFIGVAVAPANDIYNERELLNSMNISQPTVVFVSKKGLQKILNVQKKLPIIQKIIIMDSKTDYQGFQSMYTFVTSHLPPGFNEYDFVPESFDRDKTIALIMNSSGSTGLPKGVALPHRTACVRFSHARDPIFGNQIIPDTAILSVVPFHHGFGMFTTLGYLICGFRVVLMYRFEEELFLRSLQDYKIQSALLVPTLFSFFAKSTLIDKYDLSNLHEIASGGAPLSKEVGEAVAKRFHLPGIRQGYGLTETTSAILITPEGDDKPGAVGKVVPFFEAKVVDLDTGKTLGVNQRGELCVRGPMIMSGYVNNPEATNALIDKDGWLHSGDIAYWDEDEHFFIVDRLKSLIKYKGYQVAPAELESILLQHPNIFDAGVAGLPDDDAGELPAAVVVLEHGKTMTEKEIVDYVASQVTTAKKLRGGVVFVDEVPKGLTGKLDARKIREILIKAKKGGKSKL
Method in brief: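 Inhibition of purified Photinus luciferase is measured by luminescence. Substrate levels (D-luciferin, ATP) sit at their KM values. Each compound is tested in a concentration series.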

[6] = qHTS assay to identify small molecule agonists of the constitutive androstane receptor (CAR) signaling pathway - cell viability counter screen (AID 1224836); note: nearly all actives have a fitted effect of over 45% in size
Method in brief: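 HepG2 cells stably carrying hCAR and a CYP2B6-2.2kb reporter; 15-concentration compounds plus PK11195 (final 0.75 uM), 23 hr at 37 C/5% CO2. Viability read by CellTiter-Fluor fluorescence.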

[7] = molecular target: Nuclear receptor subfamily 1 group I member 3 (Homo sapiens) (UniProt Q14994); assay: qHTS assay to identify small molecule agonists of the constitutive androstane receptor (CAR) signaling pathway (AID 1224839); note: nearly all actives have a fitted effect of over 15% in size
Nuclear receptor subfamily 1 group I member 3 (Homo sapiens), sequence (Q14994 whole entry, looked up): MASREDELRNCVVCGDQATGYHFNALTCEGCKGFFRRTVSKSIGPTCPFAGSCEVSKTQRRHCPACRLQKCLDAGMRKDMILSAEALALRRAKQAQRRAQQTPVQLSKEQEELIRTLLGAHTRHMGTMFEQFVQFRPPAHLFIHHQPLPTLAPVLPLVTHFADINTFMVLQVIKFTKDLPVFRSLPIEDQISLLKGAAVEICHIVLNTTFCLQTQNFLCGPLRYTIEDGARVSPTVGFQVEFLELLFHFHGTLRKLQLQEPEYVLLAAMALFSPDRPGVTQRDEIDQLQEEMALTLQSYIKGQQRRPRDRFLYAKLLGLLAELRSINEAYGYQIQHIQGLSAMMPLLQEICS
Method in brief: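 HepG2 cells stably co-transfected with hCAR and a CYP2B6-2.2kb luciferase reporter; compounds at 15 concentrations with 0.75 uM PK11195 present. After 24 hr at 37 C, luciferase read by ONE-Glo luminescence.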

[8] = qHTS assay to identify small molecule antagonists of the estrogen related receptor signaling pathway with the pleiotropic PPARgamma coactivator (PGC) from Tox21 10K library - cell viability counter screen (AID 1224840; active = well fitted cell-killing curve with a large enough effect in the repeat runs, not every such curve was filed as active; note: nearly all actives have a fitted effect of over 40% in size)
Method in brief: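 Readout: fluorescence intensity from CellTiter-Fluor after 30 min at 37 C/5% CO2. Preceded by 17.5 h treatment of PGC/ERR cells with DMSO-dissolved compounds, added 6 h post-seeding.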

[9] = qHTS assay to identify small molecule antagonists of the estrogen related receptor signaling pathway with the pleiotropic PPARgamma coactivator (PGC) from Tox21 10K library (AID 1224841; call rule not given here; note: actives are mostly falling curves and most rising ones were filed inactive; nearly all actives have a fitted effect of over 50% in size)
Method in brief: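 One-Glo luminescence, measured after half an hour at room temperature, quantified reporter output of PGC/ERR cells. These had been plated at 2,000 per well, incubated 6 h, dosed with compounds in DMSO, then kept 18 h at 37 C.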

[10] = qHTS assay to identify small molecule agonists of the estrogen related receptor signaling pathway with the pleiotropic PPARgamma coactivator (PGC) from Tox21 10K library (AID 1224842); note: nearly all actives have a fitted effect of over 15% in size
Method in brief: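 Luminescence from One-Glo (30 min, room temperature) measured after PGC/ERR cells had 18 h at 37 C with pinned compound (23 nL in DMSO). Cells had been seeded at 2,000 per well and pre-incubated 6 h.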

[11] = qHTS assay to identify small molecule agonists of the hypoxia (HIF-1) signaling pathway - cell viability counter screen (AID 1224844; calls by dose curve; note: nearly all actives have a fitted effect of over 50% in size)
Method in brief: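 In this counter screen, HRE-bla ME-180 cell viability after 17 hrs of compound exposure at 37C was read by CellTiter-Glo luminescence, multiplexed with the beta-lactamase reporter measurement.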

[12] = qHTS assay to identify small molecule agonists of H2AX (AID 1224845; active = well fitted activation curve with a large enough effect in the signal ratio in the repeat runs, not every such curve was filed as active; the % refers to the signal ratio)
Method in brief: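 Phospho-H2AX Ser139 measured by HTRF (ex 320 nm; em 665 and 620 nm) after 24 hr antibody incubation. Compounds, 15 concentrations, 0.76% DMSO, were applied to CHO-K1 cells for 3hr at 37C before lysis.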

[13] = qHTS assay to identify small molecule agonists of the hypoxia (HIF-1) signaling pathway (AID 1224846; active = well fitted activation curve with a large enough effect in the signal ratio in the repeat runs, not every such curve was filed as active; the % refers to the signal ratio)
Method in brief: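 ME-180 HRE-bla reporter cells; compounds in DMSO, 17 h at 37C; read-out beta-lactamase via CCF4-AM FRET.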

[14] = qHTS assay to identify small molecule agonists of H2AX - cell viability counter screen (AID 1224847; calls by dose curve;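 note: wild-type CHO-K1 cells; top concentration of the series differs between compounds; nearly all actives have a fitted effect of over 30% in size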)
Method in brief: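 CHO-K1 cells plated overnight at 37C, then exposed 3 h at 37C to compounds at 15 concentrations (0.76% DMSO final). Viability by CellTiter-Glo luminescence after 30 min at room temperature.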

[15] = qHTS assay to identify small molecule antagonists of the estrogen related receptor (ERR) signaling pathway from Tox21 library (AID 1224848); note: nearly all actives have a fitted effect of over 50% in size
Method in brief: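 Luciferase luminescence (ONE-Glo, 30 min room temperature) was the read-out. Cells of the NTP-supplied ERR line, 2,000 per well, were given 6 h at 37 C before compound addition in DMSO and 18 h exposure at 37 C.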

[16] = qHTS assay to identify small molecule agonists of the estrogen related receptor (ERR) signaling pathway from Tox21 library (AID 1224849; calls by dose curve; note: nearly all actives have a fitted effect of over 15% in size); conditions: ERR reporter cell line, ONE-Glo luciferase, 18 h; at 92.4 µM (top of the series) unless noted
Method in brief: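 Luciferase activity in ERR pathway reporter cells served as the agonist readout; exposure lasted 18 h at 37 C, with ONE-Glo detection after 30 min at room temperature.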

[17] = qHTS RealTime-Glo MT Cell Viability Assay in HepG2 cells - 24 hour (AID 1224867); note: nearly all actives have a fitted effect of over 50% in size
Method in brief: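 Real-time, nonlytic viability: 600 HepG2 cells/well mixed with NanoLuc enzyme plus prosubstrate; 5 h settle, compound (DMSO) added by pintool; luminescence monitored over 40 h at 37 C.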

[18] = molecular target: Thyrotropin receptor (Homo sapiens) (UniProt P16473); assay: qHTS assay to identify small molecule agonists of the thyroid stimulating hormone receptor (TSHR) signaling pathway (AID 1224843; calls by dose curve; note: nearly all actives have a fitted effect of over 45% in size)
Thyrotropin receptor (Homo sapiens), sequence (P16473 whole entry, looked up): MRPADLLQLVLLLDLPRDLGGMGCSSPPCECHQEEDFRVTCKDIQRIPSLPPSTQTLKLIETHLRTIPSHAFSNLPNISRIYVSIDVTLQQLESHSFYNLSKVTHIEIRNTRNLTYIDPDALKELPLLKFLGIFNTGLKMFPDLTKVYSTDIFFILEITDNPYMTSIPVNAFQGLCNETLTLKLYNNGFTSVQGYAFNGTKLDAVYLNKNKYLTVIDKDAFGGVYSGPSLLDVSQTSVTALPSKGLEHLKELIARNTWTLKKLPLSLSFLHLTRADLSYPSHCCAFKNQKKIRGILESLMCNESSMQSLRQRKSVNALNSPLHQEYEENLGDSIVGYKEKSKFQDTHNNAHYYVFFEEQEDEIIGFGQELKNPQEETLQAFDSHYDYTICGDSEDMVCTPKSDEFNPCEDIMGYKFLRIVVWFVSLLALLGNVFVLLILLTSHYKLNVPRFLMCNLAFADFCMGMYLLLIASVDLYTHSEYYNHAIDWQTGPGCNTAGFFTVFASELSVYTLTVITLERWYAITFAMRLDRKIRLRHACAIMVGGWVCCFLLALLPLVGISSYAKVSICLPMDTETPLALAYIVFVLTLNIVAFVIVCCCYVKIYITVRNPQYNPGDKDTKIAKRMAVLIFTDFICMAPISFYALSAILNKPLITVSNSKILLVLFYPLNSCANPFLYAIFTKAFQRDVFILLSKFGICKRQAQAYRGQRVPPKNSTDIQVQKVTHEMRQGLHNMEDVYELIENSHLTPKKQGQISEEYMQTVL
Method in brief: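 Agonist activity read as cAMP rise via d2/cryptate HTRF competition, 1 h room-temperature detection, in HEK293 cells expressing TSHR. Fifteen-point titrations, each run in triplicate, with a 30 min room-temperature incubation beforehand.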

[19] = molecular target: Nuclear receptor subfamily 1 group I member 3 (Homo sapiens) (UniProt Q14994); assay: qHTS assay to identify small molecule antagonists of the constitutive androstane receptor (CAR) signaling pathway (AID 1224838); note: nearly all actives have a fitted effect of over 40% in size
Method in brief: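 Inhibition of CITCO-driven (50 nM final) CYP2B6 reporter expression is measured in HepG2 cells stably carrying hCAR. Fifteen compound concentrations are applied for 24 h at 37 C, followed by luciferase luminescence.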

[20] = qHTS assay to identify small molecule antagonists of the constitutive androstane receptor (CAR) signaling pathway - cell viability counter screen (AID 1224837); note: nearly all actives have a fitted effect of over 45% in size
Method in brief: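 CITCO at 50 nM final was added alongside compounds (15 concentrations) to double-stable hCAR/CYP2B6-2.2kb HepG2 cells. Following 23 hr at 37 C, cell viability was quantified by CellTiter-Fluor fluorescence intensity.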
% is set by controls: 0 for no effect and ±100 for the full control effect.

CO/N=C(\C(=O)O)c1csc(NC(=O)CCl)n1
inactive: outcome [1] | outcome [2] | Potency [3] | outcome [4] | Potency [5] | outcome [6] | Potency [7] | outcome [8] | Potency [9] | Potency [10] | outcome [11] | outcome [12] | outcome [13] | outcome [14] | outcome [15] | activity change, positive = activation [16] 4.95% [at 42.5 µM] | outcome [17]

COCCCOc1cc(C[C@@H](C[C@H](N)[C@@H](O)C[C@H](C(=O)NCC(C)(C)C(N)=O)C(C)C)C(C)C)ccc1OC
inactive: outcome [1] | outcome [2] | Potency [3] | outcome [4] | Potency [5] | outcome [6] | outcome [8] | Potency [18] | outcome [11] | outcome [12] | outcome [14] | outcome [17]

CC(=O)c1c(C)cc(C(C)(C)C)cc1C
inactive: outcome [1] | outcome [2] | Potency [3] | outcome [4] | Potency [5] | outcome [6] | outcome [19] | Potency [7] | outcome [8] | Potency [9] | outcome [11] | outcome [12] | outcome [15] | activity change, positive = activation [16] -1.7% | outcome [17]

O=C(O)Cc1c(Cl)ccc(Cl)c1Cl
inactive: outcome [1] | outcome [2] | Potency [3] | outcome [4] | outcome [6] | outcome [20] | outcome [19] | Potency [7] | outcome [8] | Potency [9] | Potency [10] | Potency [18] | outcome [11] | outcome [14] | activity change, positive = activation [16] 6.33% | outcome [17]

CCO[Si](CC(C)C)(OCC)OCC
inactive: outcome [1] | outcome [2] | Potency [3] | outcome [4] | Potency [5] | outcome [6] | outcome [8] | Potency [9] | outcome [11] | outcome [12] | outcome [14] | activity change, positive = activation [16] -27.2% | outcome [17]

C/C(Cl)=C/CCl
inactive: outcome [1] | outcome [2] | Potency [3] | outcome [4] | Potency [5] | outcome [6] | outcome [19] | Potency [7] | outcome [8] | Potency [18] | outcome [11] | outcome [12] | outcome [13] | outcome [14] | outcome [17]

CC(=O)c1ccc(O)c(C(N)=O)c1
inactive: outcome [1] | outcome [2] | Potency [3] | outcome [4] | Potency [5] | outcome [6] | outcome [20] | outcome [8] | Potency [18] | outcome [11] | outcome [12] | outcome [13] | outcome [14] | outcome [17]

CCCCCC(CC)OC(=O)CCCOc1ccc(Cl)cc1Cl (stereo unspecified)
inactive: outcome [1] | outcome [2] | Potency [3] | outcome [4] | Potency [5] | outcome [6] | outcome [8] | outcome [11] | outcome [12] | outcome [14] | outcome [15] | activity change, positive = activation [16] 6.42% | outcome [17]

CC1(C)S[C@@H]2[C@H](NC(=O)Cc3ccccc3)C(=O)N2[C@H]1C(=O)O (tested in a mixture with another compound)
inactive: outcome [1] | outcome [2] | Potency [3] | outcome [4] | Potency [5] | outcome [6] | outcome [8] | Potency [18] | outcome [11] | outcome [12] | outcome [14] | outcome [17]

COCc1nnc(-c2ccc[n+]([O-])c2)n1-c1c(Cl)c(Cl)cc2[nH]c(=O)c(=O)[nH]c12
inactive: outcome [1] | outcome [2] | Potency [3] | outcome [4] | Potency [5] | outcome [6] | outcome [20] | outcome [8] | Potency [18] | outcome [11] | outcome [12] | outcome [13] | outcome [14] | outcome [17]

CC(=O)OC1CCC(C(C)(C)C)CC1 (stereo unspecified)
inactive: outcome [1] | outcome [2] | Potency [3] | outcome [4] | Potency [5] | outcome [6] | outcome [19] | Potency [7] | outcome [8] | Potency [18] | outcome [11] | outcome [12] | outcome [13] | outcome [14] | outcome [17]

Cc1ccc(N)nc1
inactive: outcome [1] | outcome [2] | Potency [3] | outcome [4] | Potency [5] | outcome [6] | outcome [8] | Potency [9] | Potency [18] | outcome [11] | outcome [12] | outcome [13] | outcome [14] | outcome [15] | activity change, positive = activation [16] 3.66% | outcome [17]

Cc1ccc(S(=O)(=O)NC(=O)NN2CC3CCCC3C2)cc1 (stereo unspecified)
inactive: outcome [1] | outcome [2] | Potency [3] | outcome [4] | Potency [5] | outcome [6] | outcome [19] | Potency [7] | outcome [8] | Potency [18] | outcome [11] | outcome [12] | outcome [14] | outcome [17]
